Bioassay records as filed in PubChem.
Most compounds without a hit are left out; they make up all but 8.1% or so of the library.
PINK1 expr mod: changes PINK1 expression; PINK1 immunofluorescence, high-content cytometry, 24 h; Potency, µM (top dose mostly 76.6 µM), hits mostly activators; actives 0.2% (n = 410,000); AID 624263; active = well fitted activation curve with a large enough effect; inconclusive = small, poorly fitted or top-dose-only effect; cell line not stated here; also: nearly all actives have a fitted effect of over 65% in size
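Readout is PINK1 immunofluorescence, quantified alongside mitochondrial, cell and nuclear markers by laser-scanning microplate cytometry. Cells from a stable line were exposed to compound titrations (5 concentrations) for 24 hours, with CCCP controls.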
ClpP mod: qHTS Assay for Activators of ClpP | ATP-dependent Clp protease proteolytic subunit (Bacillus subtilis (strain 168)), P80244 | actives 1.9% (n = 340,000) | Potency, µM (series often up to 57.5 µM) | purified B. subtilis ClpP, FRET peptide cleavage, 20 min | AID 651965, 2013; active = well fitted falling curve with a large enough effect; inconclusive = small, poorly fitted or top-dose-only effect; inactive = no such curve, though single readings can be large or run the other way; also: the source files actives as falling curves though it sought activators and does not explain the sign; nearly all actives have a fitted effect of over 65% in size
Target sequence (P80244 whole entry, looked up): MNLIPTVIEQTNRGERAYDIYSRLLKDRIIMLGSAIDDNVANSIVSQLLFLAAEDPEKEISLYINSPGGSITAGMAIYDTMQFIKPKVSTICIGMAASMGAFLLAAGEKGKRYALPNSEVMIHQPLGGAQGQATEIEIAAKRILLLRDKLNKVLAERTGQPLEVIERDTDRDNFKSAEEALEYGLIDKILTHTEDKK
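ClpP 10 microg/mL final, pH 8 Tris/KCl buffer with BSA, glycerol, Tween-20; compound pinned in; FRET-FV substrate; RT 20 min; Ex320/Em430; ΔFRET vs ADEP 5.8 microM, DMSO, no enzyme.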
RORg inh: inhibitors of mouse ROR gamma transcriptional activity. P51450. Drosophila S2 Gal4-RORgamma UAS-luciferase reporter, 20 h. Potency, µM (doses to about 53.6 µM), actives largely listed as inhibitors. actives 5.4% (n = 310,000). AID 2551; also: nearly all actives have a fitted effect of over 60% in size
Target sequence (P51450 whole entry, looked up, the tested form may be a part): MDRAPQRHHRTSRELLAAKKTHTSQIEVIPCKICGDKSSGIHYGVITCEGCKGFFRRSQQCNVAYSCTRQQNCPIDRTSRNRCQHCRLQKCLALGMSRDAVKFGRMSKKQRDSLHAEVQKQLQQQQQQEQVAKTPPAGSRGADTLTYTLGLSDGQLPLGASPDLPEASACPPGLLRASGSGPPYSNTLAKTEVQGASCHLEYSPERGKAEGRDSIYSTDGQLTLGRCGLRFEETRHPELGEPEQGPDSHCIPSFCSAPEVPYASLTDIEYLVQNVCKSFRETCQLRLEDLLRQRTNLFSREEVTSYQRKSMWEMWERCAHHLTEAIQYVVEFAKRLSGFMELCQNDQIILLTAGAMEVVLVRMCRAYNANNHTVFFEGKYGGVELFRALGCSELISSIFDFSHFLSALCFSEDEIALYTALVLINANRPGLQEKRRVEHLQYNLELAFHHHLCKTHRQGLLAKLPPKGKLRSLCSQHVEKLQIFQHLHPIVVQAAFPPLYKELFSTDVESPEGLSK
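Luciferase reporter read in Schneider cells carrying Gal4-RORγ (mouse) and UAS-Photinus luciferase; cells given compound 1 h before 700 uM copper sulfate induction, then incubated 20 h at ambient temperature.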
Sfp inh: blocks B. subtilis Sfp PPTase activity | Q9F4F7 | Biochemical Sfp PPTase activity, qHTS | Potency, µM, most hits filed as inhibitors | actives 3.5% (n = 310,000) | AID 1490;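 also: the enzyme is Sfp with the accession as filed and its product quenches rhodamine fluorescence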
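Step 1, compound plus 15 nM Sfp-PPTase, 15 min, room temperature. Step 2, add rhodamine-CoA (5 uM) and BHQ-2-YbbR (12.5 uM). Step 3, read 525/598 nm fluorescence at 0 and 30 min.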
Gal4-VP16 FLuc: counter-screen for ROR gamma inhibitors: Gal4-VP16 reporter | actives 3.5% (n = 310,000) | AID 2546 | Potency, µM (titrated, usually from 53.6 µM), usual class: inhibitors | Drosophila S2 Gal4-VP16 UAS-luciferase, luminescence, 20 h;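 also: Gal4-VP16 expression switched on by copper sulfate through the metallothionein promoter; nearly all actives have a fitted effect of over 50% in size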
Epigenetic derep: regulators of epigenetic silencing causing reporter derepression in mouse cells | murine LDR cells, GFP reporter derepression, 30 h | Potency, µM (doses to about 53.9 µM), most hits filed as activators | actives 0.2% (n = 280,000) | AID 1865; also: nearly all actives have a fitted effect of over 60% in size
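Reporter derepression read as number of fluorescent GFP-positive objects, 20-120 um in size, counted by laser-scanning cytometer. Mouse LDR line with an epigenetically silenced CMV-GFP locus; compound incubation 30 h, 37 C.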
Hits are given with their value; - = inactive; ? = inconclusive; . = not tested or not shown; [ ] = remark or other dose. Unless noted, calls follow the shape of the dose curve; as a rule, active = well fitted curve in the direction sought with a large enough effect; inconclusive = small, poorly fitted or top-dose-only effect, or another doubt; inactive = no such curve, though single readings can be large; an effect the other way counts as inactive or inconclusive.

SMILES	PINK1 expr mod	ClpP mod	RORg inh	Sfp inh	Gal4-VP16 FLuc	Epigenetic derep
Cc1cc(NC(=NC2CC2)c2ccccc2)n(-c2ccccc2)n1	-	.	-	-	-	-
CC(C)CSc1n[nH]c(=S)s1	-	.	10µM	35µM	-	-
CCOc1ccc2oc(-c3ccccc3)c(C(=O)N3CCN(CCO)CC3)c2c1	-	14µM	?	-	-	-
O=C(NCc1cccnc1)c1nc(-c2ccc(C(F)(F)F)cc2)no1	-	-	?	-	3.2µM	-
CN(C)c1ccc(C2CCc3ccccc3N2C(=O)c2ccccc2)cc1 (stereo not drawn)	-	-	.	.	.	.
COc1cccc(-c2nn(-c3ccccc3)cc2CN(C)Cc2c(C)nc3ccccn23)c1	?	-	7.1µM	56µM	?	-
Cc1ccccc1OCC(=O)NCC(=O)OCC(=O)c1ccc(-c2ccccc2)cc1	-	-	.	.	.	.
Cc1ccccc1NC(=S)NCc1ccc(Cl)cc1	-	-	2.82µM	-	3.98µM	-
CCC1CN(CC(=O)NC(c2ccccn2)C(F)(F)F)Cc2cc(OC)ccc2O1 (stereo not drawn)	-	.	.	.	.	.
C=CCOc1ccccc1/C=N/NC(=O)Cc1ccc(C)cc1	-	-	11.2µM	-	?	.
Clc1ccc(C2=Nn3c(Cn4nnc5ccccc54)nnc3SC2)cc1	-	-	?	32µM	-	-
COc1ccc(-n2c(=S)[nH]c3cc(C(=O)NCc4ccc(F)cc4)ccc3c2=O)c(OC)c1	-	-	?	-	?	.
CCOC(=O)c1c(Nc2ccc(OCC)cc2)nnc(-c2ccccc2)c1-c1ccccc1	-	-	.	.	.	-
CC(=O)C1=C(O)C(=O)N(CCC(=O)O)C1c1ccccc1[N+](=O)[O-] (stereo not drawn)	-	.	-	11.2µM	-[10 µM]	-
Cc1ccc(N2CC(C(=O)NCc3nnnn3-c3ccc(C)c(C)c3)CC2=O)cc1C (stereo not drawn)	-	-	.	.	.	-
O=C(CN1C(=O)NC2(CCCC2)C1=O)OCc1cc(=O)n2cc(Br)ccc2n1	-	-	3.2µM	-	-	-
Cc1cccc(C(=O)N/N=C2\CS(=O)(=O)N(C)c3ccsc32)c1	-	-	?	-	-	-
Nc1nc(NC(=O)c2ccccc2)nn1-c1ccccc1	-	-	-	-	-	-
CCOC(=O)c1nc(N/N=C/c2ccccc2)sc1Br	?	.	18µM	-	?	.
COc1ccc(-c2cc(C(F)(F)F)n3nc(C(=O)OC(C)C)cc3n2)cc1	-	-	.	.	.	-
CN(C)C(=S)Nc1ccc2c(c1)OCO2	-	.	-	22.4µM	-	-
Cc1ccc(S(=O)(=O)c2nnn3c2nc(NCc2ccc4c(c2)OCO4)c2sccc23)cc1C	-	20µM	.	.	.	-
CCc1nnc(NC(=O)CSc2nnc(-c3ccccc3O)o2)s1	-	.	0.11µM	-	1.1µM	-
CCCN1CNc2c(c(=O)[nH]c(=O)n2CCc2ccc(OC)c(OC)c2)C1	-	-	.	.	.	.
CNc1nc(C)nc(-n2nc(C)cc2C)n1	-	-	6.3µM	-	?	-
SMILES	PINK1 expr mod	ClpP mod	RORg inh	Sfp inh	Gal4-VP16 FLuc	Epigenetic derep
CCN(CC)C(=S)NC(=O)C12CC3CC(CC(C3)C1)C2	-	.	2.5µM	-	5µM	-
COCc1[nH]c(=S)[nH]c(=O)c1C	-	-	-	79µM	-	-
COc1ccccc1-c1sc2ccccc2c1-c1ccccc1OC	-	?	.	.	.	.
COc1ccc(C(=O)O/N=C(\N)c2ccccn2)cc1	-	.	14µM	-	18µM	.
Nc1nc2c([nH]c(=O)n2C2OC(CO)C(O)C2O)c(=O)[nH]1 (stereo not drawn)	-	.	-	?	-	-
Cc1ccc(CSc2nc3cccnc3n2Cc2ccc(C(=O)NCc3ccco3)cc2)cc1	-	?	.	.	.	-
CCNC(=S)N/N=C/c1ccc(-c2ccccc2)o1	-	-	0.32µM	-	1.4µM	-
Cc1ccc(CNC(=O)C2CCN(S(=O)(=O)c3cccs3)CC2)o1	-	-	?	17.8µM	-	-
Cn1ccnc1C1CCCCN1Cc1nc(Cc2cccc(C(F)(F)F)c2)no1 (stereo not drawn)	-	.	7.1µM	-	?	-
CN(C)c1nc(NC2CCC(NC(=O)c3ccc(F)c(F)c3)CC2)nc2ccccc12 (stereo not drawn)	.	.	?	-	?	.
CCCCC(=O)Nc1cccc(-c2nc3ncccc3o2)c1	-	16µM	-[10 µM]	-	-	-
Cc1ccccc1N1C(S)=C(C#N)C(=O)NC1c1ccco1 (stereo not drawn)	-	-	-	12.6µM	-	-
COc1ccc(NC(=O)N2CCN(S(=O)(=O)c3ccc4c(ccn4C)c3)CC2)c(OC)c1	-	-	.	.	.	-
Cc1cc(NC(=O)c2ccc(S(=O)(=O)N(C)CC3CCCO3)cc2)no1 (stereo not drawn)	-	.	?	-	-	-
CCN(CC)c1ccc2cc(-c3nc(-c4cccs4)no3)c(=O)oc2c1	-	?	.	.	.	7.1µM
O=C(C[n+]1cc(Br)cc(Br)c1)c1ccc2c(c1)CCCC2	-	-	.	.	.	.
COc1cc(-c2c(C#N)c(N)nc3c2c(C)nn3-c2ccc(C)c(C)c2)cc(OC)c1OC	-	25µM	-	-	-	-
Cc1c(Cl)cccc1NC(=O)CCN1CCOCC1	-	-	-[1.91 µM]	-	-	.
Clc1ccc(Nc2nc(-c3cccnc3)cs2)cc1	-	-	-	79.4µM	-	-
COc1cccc(CNC(=O)c2ccc3c(c2)sc2nc(-c4ccccc4)cn23)c1OC	-	?	.	.	.	-
Clc1ccc(/C=N/Nc2nnc(-c3ncc[nH]3)c3ccccc23)cc1	-	-	1.3µM	-	3.2µM	-
CN(CC(=O)Nc1cccc(F)c1)C(=O)CCC1CCCCC1	-	-	.	.	.	.
c1ccc(Nc2c(-c3c[nH]c4ccccc34)nc3ccccn23)cc1	-	-	.	.	.	-
COc1ccc(OC)c(/C=C2\SC(=S)N(C(C(=O)O)c3ccccc3)C2=O)c1 (stereo not drawn)	-	-	-	56µM	-	-
Cc1ncsc1C(=O)N1N=C2/C(=C/c3ccccc3)CCCC2C1c1ccccc1 (stereo not drawn)	-	35.5µM	-	-	-	-
SMILES	PINK1 expr mod	ClpP mod	RORg inh	Sfp inh	Gal4-VP16 FLuc	Epigenetic derep
O=S(=O)(Nc1c(Br)cc(Br)c2cccnc12)C1CC1	-	.	.	.	.	.
COc1ccccc1C(=O)c1cc2ccc(O)cc2oc1=O	-	-	20µM	-	-	-
O=C(NC(=O)N1CCN(c2cccc(Cl)c2)CC1)c1ccccc1	-	-	-	-	-[0.365 µM]	-
CCC(CC)C(=O)Nc1nnc2n1CCS2	-	-	.	.	.	-
C/C(CC(=O)Nc1ccc(N(C)C)cc1)=N\NC(=O)c1cnccn1	-	-	-	56µM	?	-
CCOc1ccccc1-c1noc(CSc2nnc(-c3ccccc3)n2-c2cccc(C)c2)n1	-	-	.	.	.	-
Cc1cc(=O)[nH]c(NN)n1	-	-	-	44.7µM	-	-
Nc1nonc1-c1nc2ccccc2n1CC(=O)Nc1cccc(C(F)(F)F)c1	-	-	.	.	.	?
